Results taken from the supplement of paper PMC10037445.
The full ranking holds about 2,900 compounds; the median of “NF-kB SEAP reporter activity, fold change vs agonist alone” is about 0.99, and the highest 2% start at about 2.6. This is one part of a sample in which the highest values are shown more often than they occur.

Key:
RAW-Dual [1] = test: NF-kB SEAP reporter activity, fold change vs agonist alone; higher = enhanced NF-kB activity; conditions: library stock concentration (final ~1000-fold dilution): 10 mM, cytotoxicity flag (confluency mask): not cytotoxic
Summary of the method: (§1)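 RAW-Dual macrophages (50,000 cells/well in DMEM, 384-well plates) received 50 nL of library stock by pin tool, then a PRR agonist 1 h later, and were kept at 37 °C, 5% CO2. After 20 hours, supernatant was read for IRF by QuantiLuc luminescence and for NF-κB by QuantiBlue absorbance at 620 nm. Reporter activity is fold change over agonist-alone wells. Cytotoxic wells had IncuCyte confluency below 70% of agonist controls in both mask sets.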

RAW-Dual [2] = test: NF-kB SEAP reporter activity, fold change vs agonist alone; cytotoxicity flag (confluency mask): not cytotoxic; higher = enhanced NF-kB activity
Summary of the method: as §1

[3] = agonist: ODN 1826 (TLR9) 0.5 ug/mL
[4] = agonist: Pam2CSK4 (TLR2/6) 0.1 ug/mL
[5] = agonist: Pam3CSK4 (TLR2/1) 0.1 ug/mL

| Compound | NF-kB SEAP reporter activity (RAW-Dual [1]; agonist: Imiquimod (TLR7) […]) | NF-kB SEAP reporter activity (RAW-Dual [1]; agonist: MPLA (TLR4) […]) | NF-kB SEAP reporter activity (RAW-Dual [2]; agonist: LPS (TLR4) 0.1 ug/mL) | NF-kB SEAP reporter activity (RAW-Dual [2]; [3]) | NF-kB SEAP reporter activity (RAW-Dual [2]; [4]) | NF-kB SEAP reporter activity (RAW-Dual [2]; [5]) |
| --- | --- | --- | --- | --- | --- | --- |
| CC(NC(=O)c1c(N)nn2cccnc12)c1cc2cccc(C#Cc3cnn(C)c3)c2c(=O)n1-c1ccccc1 (configuration not stated) | 1.18 | 1.44 | – | – | – | – |
| CC(Nc1ncnc(N)c1C#N)c1cc2cccc(-c3ccc(=O)n(C)c3)c2c(=O)n1C(C)C (configuration not stated) | 1.22 | 2.8 | – | – | – | – |
| CC(Nc1ncnc(N)c1C#N)c1cc2cccc(-c3ccc(=O)n(C)c3)c2c(=O)n1C(C)C (configuration not stated) (library stock concentration (final ~1000-fold dilution): 10 mM) | – | – | 4.83 | 0.722 | 1.22 | 3.02 |
| CC(Nc1ncnc2[nH]cnc12)c1cc2cccc(Cl)c2c(=O)n1-c1ccccc1 (configuration not stated) (library stock concentration (final ~1000-fold dilution): 10 mM) | – | – | 0.744 | 0.653 | 0.665 | 0.549 |
| CC(NC(=O)c1c(N)nn2cccnc12)c1cc2cccc(C#Cc3cnn(C)c3)c2c(=O)n1-c1ccccc1 (configuration not stated) (library stock concentration (final ~1000-fold dilution): 10 mM) | – | – | 2.34 | 1.3 | 0.628 | 0.931 |
| CC(Nc1ncnc2[nH]cnc12)c1cc2cccc(Cl)c2c(=O)n1-c1ccccc1 (configuration not stated) | 0.473 | 0.709 | – | – | – | – |
| Cc1cccc(C)c1OCC(=O)NC(Cc1ccccc1)C(O)CC(Cc1ccccc1)NC(=O)C(C(C)C)N1CCCNC1=O (configuration not stated) (library stock concentration (final ~1000-fold dilution): 10 mM) | – | – | 1.37 | 2.09 | 0.396 | 1.03 |
| Cc1cccc(C)c1OCC(=O)NC(Cc1ccccc1)C(O)CC(Cc1ccccc1)NC(=O)C(C(C)C)N1CCCNC1=O (configuration not stated) | 1.63 | 2.06 | – | – | – | – |
| Cc1ccc(S(=O)(=O)O)cc1.NC(=O)c1cccc2cn(-c3ccc(C4CCCNC4)cc3)nc12 (configuration not stated) | 0.663 | 1.04 | – | – | – | – |
| Cc1ccc(S(=O)(=O)O)cc1.NC(=O)c1cccc2cn(-c3ccc(C4CCCNC4)cc3)nc12 (configuration not stated) (library stock concentration (final ~1000-fold dilution): 10 mM) | – | – | 1.04 | 0.181 | 1.41 | 1.1 |
| Cc1nc2ccc(CN(C)c3ccc(C(=O)NC(CCC(=O)O)C(=O)O)s3)cc2c(=O)[nH]1 (configuration not stated) (library stock concentration (final ~1000-fold dilution): 10 mM) | – | – | 1.56 | 1.93 | 1.31 | 1.7 |
| Cc1nc2ccc(CN(C)c3ccc(C(=O)NC(CCC(=O)O)C(=O)O)s3)cc2c(=O)[nH]1 (configuration not stated) | 1.78 | 1.45 | – | – | – | – |
| CNc1ccc([N+](=O)[O-])cc1-n1cnc(-c2ccc(C(F)(F)F)cc2)c1 | 1.24 | 2.01 | – | – | – | – |
| CNc1ccc([N+](=O)[O-])cc1-n1cnc(-c2ccc(C(F)(F)F)cc2)c1 (library stock concentration (final ~1000-fold dilution): 10 mM) | – | – | 4.5 | 1.91 | 0.926 | 1.08 |
